Laboratory results taken from PubChem BioAssay (EPA / NIEHS).
“And” between values parts separate entries of the source, which are not always exact repeats. Equal values may be shown once. Records with an inconclusive call do not appear. Where a structure was tested more than once in an assay, its records may differ in their call. The source made the active and inactive calls. How the source made its calls: active means hit-call score of the fitted dose curve at least 0.9, where 1 is the maximum; inconclusive means response in the unintended direction; inactive means score below 0.9.

System: not listed separately
Assay: ATG_XTT_Cytotoxicity_XSP2: Cytotoxicity Assessment in the Attagene TRANS-FACTORIAL Multi-Species (XSP2) HepG2 Assay (AID 2283837)
Method in brief: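 HepG2 cells, transiently transfected with multiple reporter constructs, exposed to chemical for 24 h. Cell number assessed with XTT fluorescence read-out; loss of signal fitted relative to DMSO.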

| SMILES | AC50 | outcome |
| --- | --- | --- |
| CCCCCCCCOC(=O)c1ccc(O)cc1 | 41.3 µM (active) |  |
| O=c1cc(-c2ccc(O)cc2)oc2cc(O)cc(O)c12 |  | inactive |
| CCCCCC(=O)O[C@]1(C(C)=O)CC[C@H]2[C@@H]3CCC4=CC(=O)CC[C@]4(C)[C@H]3CC[C@@]21C |  | inactive |
| CC(C)(C)c1ccc(S)cc1 |  | inactive |

Target: human Thyroid hormone Receptor alpha (TRa), THRA (gene 7067) (UniProt P10827)
Assay: ATG_hTRa_XSP2: Attagene TRANS-FACTORIAL Multi-Species (XSP2) HepG2 Assay for human Thyroid hormone Receptor alpha (TRa) (AID 2283838)
Method in brief: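 HepG2 cells transiently transfected with multiplexed GAL4-UAS reporter units and exogenous NR-GAL4 chimeras; 24 h chemical exposure with 3 nM 6-alpha-fluorotestosterone and 1.5 nM norgestrel present. Reporter mRNA measured by RT-PCR, FAM labelling, HpaI digestion, capillary electrophoresis; gain-of-signal versus DMSO.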

Sequence of human Thyroid hormone Receptor alpha (TRa), THRA (gene 7067) (P10827 whole entry, looked up): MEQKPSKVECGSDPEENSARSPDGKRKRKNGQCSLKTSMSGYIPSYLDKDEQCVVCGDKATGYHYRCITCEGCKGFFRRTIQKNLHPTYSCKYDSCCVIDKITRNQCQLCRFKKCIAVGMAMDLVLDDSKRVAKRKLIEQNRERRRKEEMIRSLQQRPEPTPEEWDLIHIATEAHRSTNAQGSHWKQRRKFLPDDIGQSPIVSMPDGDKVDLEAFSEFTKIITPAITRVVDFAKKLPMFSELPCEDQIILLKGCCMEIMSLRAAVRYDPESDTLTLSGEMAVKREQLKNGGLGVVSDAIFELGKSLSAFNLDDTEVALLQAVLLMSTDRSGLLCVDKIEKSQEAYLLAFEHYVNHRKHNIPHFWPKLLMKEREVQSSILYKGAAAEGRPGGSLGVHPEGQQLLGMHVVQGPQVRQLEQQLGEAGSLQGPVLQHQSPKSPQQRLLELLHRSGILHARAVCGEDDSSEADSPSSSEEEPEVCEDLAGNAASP

| SMILES | outcome | AC50 |
| --- | --- | --- |
| CCCCCCCCOC(=O)c1ccc(O)cc1 | inactive |  |
| O=c1cc(-c2ccc(O)cc2)oc2cc(O)cc(O)c12 | inactive | 6.26 µM (active) |
| CC(C)(C)c1ccc(S)cc1 | inactive |  |

Target: frog Thyroid hormone Receptor alpha (TRa), thra-a (gene 397942) (UniProt P15204)
Assay: ATG_frTRa_XSP2: Attagene TRANS-FACTORIAL Multi-Species (XSP2) HepG2 Assay for frog Thyroid hormone Receptor alpha (TRa) (AID 2283839);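 on AC50: AC50 reflects induction of frog TRa-driven reporter mRNA above DMSO baseline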
Method in brief: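 Frog thyroid receptor alpha was tested as an exogenous NR-Gal4 fusion in transiently transfected HepG2 cells. After 24 h chemical treatment, reporter mRNA induction was quantified by RT-PCR and capillary electrophoresis, with gain-of-signal analysed relative to DMSO.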

Sequence of frog Thyroid hormone Receptor alpha (TRa), thra-a (gene 397942) (P15204 whole entry, looked up): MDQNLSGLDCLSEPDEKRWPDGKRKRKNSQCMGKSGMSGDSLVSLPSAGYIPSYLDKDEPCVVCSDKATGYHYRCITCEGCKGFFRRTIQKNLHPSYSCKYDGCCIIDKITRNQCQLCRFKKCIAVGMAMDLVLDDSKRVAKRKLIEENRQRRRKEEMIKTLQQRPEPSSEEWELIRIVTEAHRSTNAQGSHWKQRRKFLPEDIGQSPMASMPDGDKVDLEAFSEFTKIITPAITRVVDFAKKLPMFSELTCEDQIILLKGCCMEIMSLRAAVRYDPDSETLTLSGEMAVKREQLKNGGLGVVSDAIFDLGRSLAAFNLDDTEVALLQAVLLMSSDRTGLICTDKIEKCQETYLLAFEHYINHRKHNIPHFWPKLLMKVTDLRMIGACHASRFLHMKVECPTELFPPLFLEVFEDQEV

| SMILES | outcome | AC50 |
| --- | --- | --- |
| CCCCCCCCOC(=O)c1ccc(O)cc1 | inactive |  |
| O=c1cc(-c2ccc(O)cc2)oc2cc(O)cc(O)c12 |  | 39.2 µM (active) and 44.6 µM (active) |
| CC/C(=C(\c1ccccc1)c1ccc(OCCN(C)C)cc1)c1ccccc1 | inactive |  |
| CC(C)(C)c1ccc(S)cc1 | inactive |  |

Target: human Thyroid hormone Receptor beta (TRb), THRB (gene 7068) (UniProt P10828)
Assay: ATG_hTRb_XSP2: Attagene TRANS-FACTORIAL Multi-Species (XSP2) HepG2 Assay for human Thyroid hormone Receptor beta (TRb) (AID 2283840);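 further: actives raise reporter mRNA so potency reflects agonist-like gain of signal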
Method in brief: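 In this cell-based multiplex, HepG2 liver cells carrying transfected GAL4-UAS reporter constructs are exposed to chemical for 24 hours, then reporter transcripts are measured by RT-PCR with capillary electrophoresis, scored as gain of signal against DMSO.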

Sequence of human Thyroid hormone Receptor beta (TRb), THRB (gene 7068) (P10828 whole entry, looked up): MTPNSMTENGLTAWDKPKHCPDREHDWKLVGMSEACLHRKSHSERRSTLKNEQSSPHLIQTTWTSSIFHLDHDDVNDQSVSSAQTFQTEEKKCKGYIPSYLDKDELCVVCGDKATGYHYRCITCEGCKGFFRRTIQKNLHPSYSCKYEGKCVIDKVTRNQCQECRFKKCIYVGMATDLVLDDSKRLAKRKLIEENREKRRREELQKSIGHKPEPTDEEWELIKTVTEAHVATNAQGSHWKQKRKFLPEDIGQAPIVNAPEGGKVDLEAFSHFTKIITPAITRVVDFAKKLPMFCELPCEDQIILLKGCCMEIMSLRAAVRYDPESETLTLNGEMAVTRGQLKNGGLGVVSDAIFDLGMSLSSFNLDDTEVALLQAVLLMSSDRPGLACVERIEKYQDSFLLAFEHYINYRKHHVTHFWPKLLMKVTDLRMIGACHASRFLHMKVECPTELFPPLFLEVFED

| SMILES | outcome | AC50 |
| --- | --- | --- |
| CCCCCCCCOC(=O)c1ccc(O)cc1 | inactive |  |
| C#C[C@]1(O)CC[C@H]2[C@@H]3CCc4cc(O)ccc4[C@H]3CC[C@@]21C |  | 0.0262 µM (active) |
| O=c1cc(-c2ccc(O)cc2)oc2cc(O)cc(O)c12 | inactive | 7.81 µM (active) |
| CC/C(=C(\c1ccccc1)c1ccc(OCCN(C)C)cc1)c1ccccc1 | inactive |  |
| CCCCCC(=O)O[C@]1(C(C)=O)CC[C@H]2[C@@H]3CCC4=CC(=O)CC[C@]4(C)[C@H]3CC[C@@]21C | inactive |  |

System: Sodium/Iodide Symporter (NIS), SLC5A5 (gene 6528)
Assay: CPHEA_Stoker_NIS_Inhibition_RAIU: CPHEA's Radioactive Iodide Uptake (RAIU) Assay for Sodium/Iodide Symporter (NIS) Inhibition, Stoker and Laws Labs (AID 2283841)
Method in brief: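 Test chemicals, six concentrations from 0.001 to 100uM in 0.5% DMSO, were co-incubated with carrier-free 125I (final 329pM) on hNIS-HEK293T-EPA monolayers in pH 7.4 HEPES-buffered HBSS. Plates stood 2 hours at room temperature, then were washed cold and counted.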

| SMILES | outcome | AC50 |
| --- | --- | --- |
| COC(=O)C(C)Oc1ccc(Oc2ncc(C(F)(F)F)cc2Cl)cc1 (stereo not drawn) | inactive |  |
| CC(=O)N(C)C | inactive |  |
| c1ccc(Cc2ccccc2)cc1 | inactive |  |
| O=C(OCc1ccccc1)c1ccccc1O |  | 9.92 µM (active) |
| CCCCCCCCCO | inactive |  |
| [Na+] |  | 5.73 µM (active) |
| O=C(O)C(F)(F)C(F)(F)C(F)(F)C(F)(F)C(F)(F)C(F)(F)C(F)(F)C(F)F |  | 18.4 µM (active) |
| C#C[C@]1(O)CC[C@H]2[C@@H]3CCc4cc(O)ccc4[C@H]3CC[C@@]21C | inactive |  |
| O=c1cc(-c2ccc(O)cc2)oc2cc(O)cc(O)c12 | inactive |  |
| CC/C(=C(\c1ccccc1)c1ccc(OCCN(C)C)cc1)c1ccccc1 | inactive |  |
| CCCCCCOc1ccc(O)cc1 | inactive |  |
| CCCCCC(=O)O[C@]1(C(C)=O)CC[C@H]2[C@@H]3CCC4=CC(=O)CC[C@]4(C)[C@H]3CC[C@@]21C | inactive |  |
| CCC(C)COC(=O)CC(C)C (stereo not drawn) | inactive |  |
| CCCCCC1CCC(=O)O1 (stereo not drawn) | inactive |  |
| O=S(=O)(O)C(F)(F)C(F)(F)OC(F)(F)C(F)(F)F | inactive |  |
| CC(=O)C1=C(C)[C@@H]2C[C@@]3(C1)[C@H](C)CC[C@H]3C2(C)C | inactive |  |
| C=C(C)C(=O)OCCC(F)(F)C(F)(F)C(F)(F)C(F)(F)C(F)(F)C(F)(F)C(F)(F)C(F)(F)F | inactive |  |
| CCCCCCCCCCCCOCCOS(=O)(=O)O |  | 9.92 µM (active) |
| O=C(O)C(F)(F)OC(F)(F)C(F)(F)OC(F)(F)C(F)(F)C(F)(F)C(F)(F)F | inactive |  |
| CC(=O)OC(C)(C)C | inactive |  |
